{"source": "PubChem BioAssay (NCI)", "note": "“And” between values parts separate entries of the source, which are not always exact repeats. Equal entries are not always repeated. Compounds without any hit were thinned out: in the full panel of roughly 83,000, 20% have a hit.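 How to read the values: 0–100, growth inhibition (40 = 60% inhibited); 0, no net growth; -100 to 0, cell death (-40 = 40% of starting cells died; -100 = all dead).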 Unmarked numbers belong to inactive results. The source made the active and inactive calls. How the source made its calls: active means growth percent below 10; inactive means the rest.", "data": [{"tested_on": "SK-OV-3 ovarian", "experiment": "NCI-60 one-dose screen, 48 h (100 = growth as untreated, 0 = no growth, -100 = all killed)", "conditions": "10 µM unless noted", "values": [{"compound": "O=C(/C=C/Nc1ccc(S(=O)(=O)Nc2ncccn2)cc1)c1ccc(N=Cc2c(O)[nH]c3ccccc23)cc1", "growth": "109%"}, {"compound": "CCCCCN1C(=O)/C(=c2\\sc3n(c2=O)C2C(NN=3)N(CC)C(=O)N2CC)c2cccc(C)c21", "note": "(stereo not given)", "growth": "89.3%"}, {"compound": "C#C[C@]1(O)CC[C@H]2[C@@H]3CC=C4c5sc(Nc6ncccc6C)nc5CC[C@]4(C)[C@H]3CC[C@@]21C", "growth": "-37.2% (active)"}, {"compound": "O=C1CSC(c2cn(-c3ccccc3)nc2-c2ccc(Cl)cc2)N1c1ccccc1", "note": "(stereo not given)", "growth": "114%"}, {"compound": "CC(=O)Nc1ccccc1-c1nc2ccccc2s1", "growth": "108%"}, {"compound": "O=C(/C=C/c1cccc(Br)c1)c1cccc(OCCCCOc2cccc(C(=O)/C=C/c3cccc(Br)c3)c2)c1", "growth": "107%"}, {"compound": "C/C(=C(\\c1ccc(O)cc1)c1ccc(OCCN2CCCCCC2)cc1)c1ccc(Cl)cc1", "growth": "-85.5% (active)"}, {"compound": "Clc1ccc(CSc2nnc(-c3ccc(Cl)cc3)n2-c2ccccc2)cc1", "growth": "48.3%"}, {"compound": "O=C(CCCCCCNC(=O)C(O)(O)C(F)(F)F)Nc1nc2ccccc2s1", "growth": "-26.3% (active)"}, {"compound": "CC(C)NC(=O)c1cc(-c2ccc(NC(=O)Nc3ccc(F)c(C(F)(F)F)c3)cc2)nc2cccnc12", "growth": "105%"}, {"compound": "COc1ccc(-c2cnc(NC(=O)CCCCCCNC(=O)C(O)(O)C(F)(F)F)s2)cc1", "growth": "-19.3% (active)"}, {"compound": "C/C=C/CC(C)C(O)[C@H](NC(=O)[C@@H]1CCCN1C(=O)[C@](C)(CC)NC(=O)CCCCCCCCC)C(=O)N[C@@](C)(CC)C(=O)N[C@@H](CCC(N)=O)C(=O)N[C@H](CCC(N)=O)C(=O)NC(C)(C)C(=O)NC(C)(C)C(=O)N[C@@H](CCC(N)=O)C(=O)N[C@H](CC(C)C)C(=O)N[C@H](CO)CC(C)C", "note": "(stereo not given in full)", "growth": "107% and 19.3%"}, {"compound": "CC1CC(=O)C2=C(C1)Nc1ccc(Br)cc1CC2c1c[nH]c2ccc(Br)cc12", "note": "(stereo not given)", "growth": "77.3%"}, {"compound": "CC(C)(C)Nc1nc2c(OCCc3ccccc3)cccn2c1-c1cccc(Oc2ccccc2)c1", "growth": "-1.76% (active)"}, {"compound": "CCCC/C(=C\\c1ccc(O)c(O)c1)C(=O)NC(Cc1ccccc1)C(=O)C(=O)NCCc1ccc(OC)cc1", "note": "(stereo not given)", "growth": "105%"}, {"compound": "COC(=O)c1cccc(NC2=C(Cl)C(=O)c3nc(C)ccc3C2=O)c1", "growth": "87.6%"}, {"compound": "NC1CC2(CCN(c3cnc(C(=O)Nc4cc(F)cc5cccnc45)cn3)CC2)C1", "growth": "107%"}, {"compound": "COC(=O)c1ccc(NC2=C(Cl)C(=O)c3nc(C)ccc3C2=O)cc1", "growth": "125%"}, {"compound": "CC(Nc1c(C#N)cnc2ccc(-c3cncc(-c4n[nH]c(=O)o4)c3)cc12)c1ccccc1", "note": "(stereo not given)", "growth": "3.52% (active)"}, {"compound": "CC(=O)OC[C@]12CC[C@@H](C(=O)/C=C/c3cccnc3)[C@@H]1[C@H]1CC[C@@H]3[C@@]4(C)CC[C@H](OC(C)=O)C(C)(C)[C@@H]4CC[C@@]3(C)[C@]1(C)CC2", "growth": "65.8%"}, {"compound": "CC(O)c1cccc(/C(N)=N/C(N)=N/c2nc3ccccc3s2)c1", "note": "(stereo not given)", "growth": "105%"}, {"compound": "CC(C)=CCC[C@](C)(O)[C@H]1CC[C@]2(C)[C@@H]1CC[C@@H]1[C@@]3(C)CC[C@H](N)C(C)(C)[C@@H]3CC[C@]12C", "growth": "104%"}, {"compound": "Cc1ccc2c(n1)C(=O)C(Cl)=C(Nc1cccc(C)c1C)C2=O", "growth": "117%"}, {"compound": "C[C@]12CC[C@H]3[C@@H](CC=C4C[C@@H](O)CC[C@@]43C)[C@@H]1CC[C@@H]2[C@](C)(O)CCc1cccnc1", "growth": "82.8%"}, {"compound": "CN1CCN(c2ccc(Nc3nc(NCCCNS(=O)(=O)c4ccc(C(F)(F)F)cc4)c4sccc4n3)cc2)CC1", "growth": "-37% (active)"}, {"compound": "Cc1ccc2c(n1)C(=O)C(Cl)=C(Nc1cccc(C(F)(F)F)c1)C2=O", "growth": "89.8%"}, {"compound": "O=C(CN1CCN(c2cc(=O)[nH]c3ccc(F)cc23)CC1)N(c1ccccc1)c1ccccc1", "growth": "109%"}, {"compound": "Cc1[nH]c(C(=O)Nc2ccc(C(N)=O)cc2N2CCOC(C)C2)c(Cl)c1Cl", "note": "(stereo not given)", "growth": "102%"}, {"compound": "CC1(C)CC[C@]2(C(=O)O)CC[C@]3(C)C(=CC[C@@H]4[C@@]5(C)CC[C@H](NOCCCN)C(C)(C)[C@@H]5CC[C@]43C)[C@@H]2C1", "growth": "95.8%"}, {"compound": "Cc1ccc2c(n1)C(=O)C(Cl)=C(Nc1ccc(C#N)cc1)C2=O", "growth": "106%"}, {"compound": "CC(=O)Nc1nc(C)c(-c2csc(Nc3ccccc3)n2)s1", "growth": "15.3%"}, {"compound": "O=C(/C=C/c1cccc(F)c1)c1cccc(OCCCCOc2cccc(C(=O)/C=C/c3cccc(F)c3)c2)c1", "growth": "109%"}, {"compound": "O=S(=O)(NCCCNc1nccc(-c2[nH]c(-c3ccccc3)nc2-c2ccc(F)c(O)c2)n1)c1ccc(C(F)(F)F)cc1", "growth": "78.4%"}, {"compound": "O=C(CCCCCCNC(=O)C(O)(O)C(F)(F)F)Nc1ncc(-c2ccccc2)s1", "growth": "-23.8% (active)"}, {"compound": "CN(C)c1ccc(/C=N/Nc2nc(N/N=C/c3ccc(N(C)C)cc3)nc(N3CCCCC3)n2)cc1", "growth": "132%"}, {"compound": "NC1[C@H]2CN(c3cnc(C(=O)Nc4cc(F)cc5cccnc45)cn3)C[C@@H]12", "note": "(stereo not given in full)", "growth": "93.2%"}, {"compound": "Clc1cccc(/C=N/Nc2nc(N/N=C/c3cccc(Cl)c3)nc(N3CCCCC3)n2)c1", "growth": "109%"}, {"compound": "CC(Nc1ncnc2ccc(-c3cnc4cnccn34)cc12)c1ccccc1", "note": "(stereo not given)", "growth": "60.6%"}, {"compound": "CN1CCN(c2ccc(Nc3nc(NCCNC(=O)c4ccccc4)c4sccc4n3)cc2)CC1", "growth": "123%"}, {"compound": "O=C(CSc1nc2ccccc2c(=O)n1-c1ccccc1)N/N=C/c1ccc(Oc2ccc(Cl)cc2)cc1", "growth": "83.2%"}]}]}
